# From PubChem BioAssay (EPA / NIEHS)
# Calls of active or inactive are those of the source. Rule for the calls: active = hit-call score of the fitted dose curve at least 0.9, where 1 is the maximum; inactive = score below 0.9.
# Experiment: APR_HepG2_NuclearSize_1hr: Apredica 1-hour HepG2 Assay for Nuclear Size (AID 2282670)
# Details: high-content imaging, actives raise or lower the signal
# Procedure: APR_HepG2_1hr is a cell-based, multiplexed-readout assay that uses HepG2, a human liver cell line, with measurements taken at 1 hour after chemical dosing in a 384-well plate.APR_HepG2_NuclearSize_1hr is one of 10 assay component(s) measured or calculated from the APR_HepG2_1hr assay. It is designed to make measurements of cell phenotype, a form of morphology reporter, as detected with fluorescence intensity signals by HCS Fluorescent Imaging technology.Data from the assay component APR_HepG2_NuclearSize_1hr was analyzed into 1 assay endpoint. This assay endpoint, APR_HepG2_NuclearSize_1hr, was analyzed with bidirectional fitting relative to DMSO as the negative control and baseline of activity. Using a type of morphology reporter, measures of all nuclear dna for gain or loss-of-signal activity can be used to understand the signaling at the nuclear-level. Furthermore, this assay endpoint can be referred to as a primary readout, because this assay has produced multiple assay endpoints where this one serves a signaling function. To generalize the intended target to other relatable targets, this assay endpoint is annotated to the cell morphology intended target family, where the subfamily is organelle conformation.
# Cells were treated with dimethyl sulfoxide (DMSO) as a solvent control at a final concentration of 0.5% v/v or with compounds in DMSO with a resulting final DMSO concentration of 0.5% v/v. Compound treatment was done at concentrations of 0.39, 0.78, 1.56, 3.12, 6.24, 12.5, 25, 50, 100, and 200 uM in duplicate on each plate. Cells were treated with compounds for 1, 24, or 72 hr. Carbonyl […] m-chloro-phenylhydrazone (CCCP) and taxol were used as positive controls for mitochondrial function and cytoskeletal stability, respectively; DMSO served as the negative control for this experiment. Cells were fixed by the direct addition of 50 uL formaldehyde in Hank's Balanced Salt Solution (HBSS) to a final concentration of 3.7%. After incubation in the fixation medium for 30 min at room temperature (293-298 K), cells were rinsed twice with HBSS and treated with cell permeabilization buffer (16 uL of 0.5% Triton X-100) for 10 min at room temperature (293-298 K) before labeling. For mitochondrial membrane potential and mitochondrial measurements, pre-fixed cells were incubated with 50 uL of MitoTracker Red CMXRos (Invitrogen) at a concentration of 250 nM for 30 min before fixation. In the remaining cases, post-fixed cells were labeled by incubation with a multiplexed mixture of primary antibodies in HBSS for 60 min at room temperature (293-298 K) to detect immunoreactivity of c-Jun (1:500), phospho-histone H3 (1:100), phospho-histone H2A.x (1:200), p53 (1:400), alpha-tubulin (1:200) and Hoechst 33342 (2 ug/mL). Cells were labeled for multiplexed imaging on two separate plates: a) Hoechst 33342, MitoTracker Red, phospho-histone H3, and alpha-tubulin, and b) Hoechst 33342, phospho-histone H2A.x, and c-Jun. A final rinse with HBSS (50 uL) was performed before analysis. The primary and secondary antibodies for the proteins were phospho-histone H3 (rabbit anti-phospho-histone H3 and FITC-donkey anti-rabbit IgG), phospho-histone H2A.x (mouse anti-phospho-histone H2A.x and FITC-donkey anti-mouse IgG), c-Jun (rabbit anti-phospho-c-Jun and Cy3-donkey anti-rabbit IgG), p53 (sheep anti-p53 and Cy5-donkey anti-sheep IgG), alpha-tubulin (mouse anti-alpha-tubulin and Cy5-donkey anti-mouse IgG). These antibodies are available as the CellCiphr HepG2 assay kit (Millipore).Digital images of each well were captured using a Cellomics ArrayScan VTI (Thermo Scientific Cellomics) (0.8 NA objective, 0.63x optical coupler, and XF-93 filter set) at 20x magnification. The images were acquired using the autofocus feature of the ArrayScan instrument, which entails the following steps. First, the camera focuses on channel 1 (Hoechst 33342), where nuclei are identified. Second, a Z offset of 1 um is used for capturing mitochondria (MitoTracker Red). […]
SMILES,outcome,AC50
CCCCOC(=O)c1ccccc1C(=O)OCCCC,inactive,
CCOP(=S)(OCC)SCn1c(=O)oc2cc(Cl)ccc21,inactive,
COP(=S)(OC)Oc1nc(Cl)c(Cl)cc1Cl,inactive,
COC(=O)C(C)Oc1ccc(Oc2ccc(Cl)cc2Cl)cc1 (stereo not given),inactive,
N#CC(CCc1ccc(Cl)cc1)(Cn1cncn1)c1ccccc1 (stereo not given),inactive,
C=CCC1=C(C)[C@@H](OC(=O)[C@@H]2[C@@H](C=C(C)C)C2(C)C)CC1=O,inactive,
CCON=C(CC)C1=C(O)CC(c2c(C)cc(C)cc2C)CC1=O (stereo not given),inactive,
CCOC(=O)CC(SP(=S)(OC)OC)C(=O)OCC (stereo not given),inactive,
CCNc1nc(Cl)nc(NC(C)C)n1,inactive,
CCNc1nc(Cl)nc(NCC)n1,inactive,
COc1nc(C)nc(NC(=O)NS(=O)(=O)c2ccccc2Cl)n1,inactive,
CNC(=S)S,inactive,
C=CC1(C)OC(=O)N(c2cc(Cl)cc(Cl)c2)C1=O (stereo not given),inactive,
CS/C(C)=N/OC(=O)N(C)SN(C)C(=O)O/N=C(\C)SC,inactive,
CC(C)C1(C)N=C(c2nc3ccccc3cc2C(=O)O)NC1=O (stereo not given),inactive,
C=CCC1=C(C)C(OC(=O)C2C(C=C(C)C)C2(C)C)CC1=O (stereo not given),inactive,
O=C(O)COc1nc(Cl)c(Cl)cc1Cl,inactive,
COc1nc(NC(C)C)nc(NC(C)C)n1,inactive,
COc1cnc(OC)n2nc(NS(=O)(=O)c3c(OCC(F)F)cccc3C(F)(F)F)nc12,inactive,
Oc1ccccc1-c1ccccc1,inactive,

SMILES,outcome,AC50
CCCCNC(=O)n1c(NC(=O)OC)nc2ccccc21,inactive,
COP(N)(=O)SC (stereo not given),inactive,
COC(=O)c1ccccc1C(=O)OC,inactive,
O=C(O)c1nc(Cl)ccc1Cl,inactive,
C#CCOS(=O)OC1CCCCC1Oc1ccc(C(C)(C)C)cc1 (stereo not given),inactive,
CCc1nn(C)c(C(=O)NCc2ccc(C(C)(C)C)cc2)c1Cl,inactive,
CCCCC(CC)COC(=O)c1ccccc1C(=O)OCC(CC)CCCC (stereo not given),inactive,
N#Cc1cc(Br)c(O)c(Br)c1,inactive,
N#Cc1nn(-c2c(Cl)cc(C(F)(F)F)cc2Cl)c(N)c1S(=O)C(F)(F)F (stereo not given),inactive,
CC(C)Oc1cc(-n2nc(C(C)(C)C)oc2=O)c(Cl)cc1Cl,inactive,
COc1nc(C)nc(NC(=O)NS(=O)(=O)c2ccccc2CCC(F)(F)F)n1,inactive,
Cc1cc(Cl)ccc1OCC(=O)O,inactive,
Fc1ccc(Oc2ccnc3cc(Cl)cc(Cl)c23)cc1,inactive,
CCCN(CCC)c1c([N+](=O)[O-])cc(S(N)(=O)=O)cc1[N+](=O)[O-],,61.6 µM (active)
CC1COC(Cn2cncn2)(c2ccc(Oc3ccc(Cl)cc3)cc2Cl)O1 (stereo not given),inactive,
OC(c1ccc(Cl)cc1)(c1cncnc1)c1ccccc1Cl (stereo not given),inactive,
Cc1ccc(-c2c(Cl)nc(C#N)n2S(=O)(=O)N(C)C)cc1,inactive,
COC(=O)N(OC)c1ccccc1COc1ccn(-c2ccc(Cl)cc2)n1,inactive,
CCCC1COC(Cn2cncn2)(c2ccc(Cl)cc2Cl)O1 (stereo not given),inactive,
CON(C)C(=O)Nc1ccc(Cl)c(Cl)c1,inactive,
